This is an account of results in PubChem BioAssay (NCI).

A short description of assay [1]: NCI Yeast Anticancer Drug Screen. Data for the rad50 strain (AID 155).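 Also: 0% = growth of vehicle-only cultures of the same strain.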 Conditions: S. cerevisiae rad50 strain growth inhibition, hits give high values. Summed up: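 Compounds were tested on a yeast strain with an engineered DNA damage repair alteration; the reported value is growth inhibition normalised to vehicle treatment.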
A short description of assay [2]: NCI Yeast Anticancer Drug Screen. Data for the mec2-1 strain (AID 157). Conditions: S. cerevisiae mec2-1 strain, hits give high values. Summed up: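 Each compound was tested on mec2-1 yeast, a strain altered in DNA damage repair or cell cycle control. Growth inhibition is reported relative to vehicle.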
Assay [3] can be described thus: NCI Yeast Anticancer Drug Screen. Data for the sgs1 mgt1 strain (AID 161).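 Also: 0% = growth of cultures given vehicle only.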 Conditions: S. cerevisiae sgs1 mgt1 strain, hits give high values. The essentials:
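Read-out: growth inhibition vs vehicle controls. Cells: mutant yeast strain deficient in DNA damage repair.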

The nature of assay [4]: NCI Yeast Anticancer Drug Screen. Data for the cln2 rad14 strain (AID 165).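 Also: 0% = growth equal to vehicle treated cultures.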 Conditions: S. cerevisiae cln2 rad14 strain, hits give high values. The essentials:
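Test compounds were added to cln2 rad14 yeast cultures; inhibition of growth was then determined by comparison with vehicle treatment.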

The nature of assay [5]: NCI Yeast Anticancer Drug Screen. Data for the bub3 strain (AID 167). Conditions: S. cerevisiae bub3 mutant strain, hits give high values. Summed up:
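Growth of a checkpoint-deficient yeast mutant is measured after compound exposure. Values represent inhibition relative to vehicle.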

Assay [6] is described as follows: NCI Yeast Anticancer Drug Screen. Data for the mlh1 rad18 strain (AID 175). Particulars: S. cerevisiae mlh1 rad18 strain growth inhibition, hits give high values. Summed up:
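Inhibition values reflect reduced growth of mutant yeast versus vehicle-treated controls following compound exposure; the mutations affect DNA damage repair.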

The mark [7] stands for this setting: at 5.0 µM (retest, dose inferred, filed as 0.5).
The mark [8] stands for this setting: at 50.0 µM (retest, dose inferred, filed as 5.0).

Each structure is given as a SMILES string. Compounds without any hit were thinned out: in the full panel of roughly 79,000, 15% have a hit. A number with no mark means an inactive call. Active and inactive are the calls of the source. Rule as the data show it: active = growth inhibition above about 70%; inactive = the rest.

In the case of `O=C1c2ccccc2Cc2cc(O)ccc21`, the growth inhibition was 29% in assay [1] (setting [7]); 94% (active) in assay [1] (setting [8]); 47.5% in assay [1] (at 50.0 µM); 13% in assay [2] (setting [7]); 92% (active) in assay [2] (setting [8]); 48.4% in assay [2] (at 50.0 µM). For the same compound, the growth inhibition in assay [3] (setting [7]) is 8%; in assay [3] (setting [8]) it was 91% (active); in assay [3] (at 50.0 µM), 45%; in assay [4] (setting [7]), 4%; in assay [4] (setting [8]), 88% (active); in assay [4] (at 50.0 µM), 82.5% (active). For the same compound, the growth inhibition was 2% in assay [5] (setting [7]); 89% (active) in assay [5] (setting [8]); 88.6% (active) in assay [5] (at 50.0 µM); 10% in assay [6] (setting [7]); 92% (active) in assay [6] (setting [8]); 91.3% (active) in assay [6] (at 50.0 µM).
Consider `O=C(O)c1ccccc1-c1c2ccc(=O)c(Br)c-2oc2c(Br)c(O)ccc12`, for which the growth inhibition is 13% in assay [1] (setting [7]); 93% (active) in assay [1] (setting [8]); 87.5% (active) in assay [1] (at 50.0 µM); 42% in assay [2] (setting [7]); 99% (active) in assay [2] (setting [8]); 98% (active) in assay [2] (at 50.0 µM). The growth inhibition in assay [3] (setting [7]) was 33%; in assay [3] (setting [8]) it was 98% (active); in assay [3] (at 50.0 µM), 99.5% (active); in assay [4] (setting [7]), 14%; in assay [4] (setting [8]) it was 96% (active); in assay [4] (at 50.0 µM), 97.5% (active). In addition, the growth inhibition is -1% in assay [5] (setting [7]); 96% (active) in assay [5] (setting [8]); 96.4% (active) in assay [5] (at 50.0 µM); 49% in assay [6] (setting [7]); 97% (active) in assay [6] (setting [8]); 97.8% (active) in assay [6] (at 50.0 µM).
Regarding `C1=NC(N(Cc2ccccc2)Cc2ccccc2)N(Cc2ccccc2)N1` (stereo not drawn), the growth inhibition in assay [1] (setting [7]) was 26%; in assay [1] (setting [8]) it was 95% (active); in assay [1] (at 50.0 µM), 92.4% (active); in assay [2] (setting [7]) it was -1%; in assay [2] (setting [8]), 95% (active); in assay [2] (at 50.0 µM), 93.6% (active). Moreover, the growth inhibition in assay [3] (setting [7]) is 14%; in assay [3] (setting [8]), 94% (active); in assay [3] (at 50.0 µM) it was 92.1% (active); in assay [4] (setting [7]) it was -1%; in assay [4] (setting [8]), 95% (active); in assay [4] (at 50.0 µM), 89.8% (active). The growth inhibition is -14% in assay [5] (setting [7]); 96% (active) in assay [5] (setting [8]); 92.2% (active) in assay [5] (at 50.0 µM); -19% in assay [6] (setting [7]); 96% (active) in assay [6] (setting [8]); 88.8% (active) in assay [6] (at 50.0 µM).
Consider `Cc1ccc(NC(=O)CSC(N)=O)cc1C`, for which the growth inhibition in assay [1] (setting [7]) is 4%; in assay [1] (setting [8]) it was 22%; in assay [1] (at 50.0 µM), 81.5% (active); in assay [2] (setting [7]) it was 1%; in assay [2] (setting [8]), 40%; in assay [2] (at 50.0 µM), 70.1% (active). For the same compound, the growth inhibition in assay [3] (setting [7]) was 1%; in assay [3] (setting [8]), 30%; in assay [3] (at 50.0 µM), 87.3% (active); in assay [4] (setting [7]), 1%; in assay [4] (setting [8]), 9%; in assay [4] (at 50.0 µM), 58.5%. For the same compound, the growth inhibition is 5% in assay [5] (setting [7]); 69% in assay [5] (setting [8]); 86.2% (active) in assay [5] (at 50.0 µM); 8% in assay [6] (setting [7]); 20% in assay [6] (setting [8]); 72% (active) in assay [6] (at 50.0 µM).
In the case of `CC(=O)CC(C)=O.CCN(CC)CC[C-]=O.[Pd+2]`, the growth inhibition was 1% in assay [1] (setting [7]); 54% in assay [1] (setting [8]); 66.9% in assay [1] (at 50.0 µM); 8% in assay [2] (setting [7]); 33% in assay [2] (setting [8]); 70.8% (active) in assay [2] (at 50.0 µM). The growth inhibition is -5% in assay [3] (setting [7]); 22% in assay [3] (setting [8]); 73.5% (active) in assay [3] (at 50.0 µM); 21% in assay [4] (setting [7]); 32% in assay [4] (setting [8]); 9.6% in assay [4] (at 50.0 µM). The growth inhibition was -1% in assay [5] (setting [7]); 33% in assay [5] (setting [8]); 76.5% (active) in assay [5] (at 50.0 µM); 0% in assay [6] (setting [7]); 54% in assay [6] (setting [8]); 74.9% (active) in assay [6] (at 50.0 µM).
`O=C(CCl)NC(=O)N(/N=C/c1ccco1)c1ccccc1`: the growth inhibition in assay [1] (setting [7]) is -1%; in assay [1] (setting [8]), 52%; in assay [1] (at 50.0 µM), 44.8%; in assay [2] (setting [7]), 3%; in assay [2] (setting [8]), 60%; in assay [2] (at 50.0 µM), 47%. In addition, the growth inhibition in assay [3] (setting [7]) was -4%; in assay [3] (setting [8]) it was 38%; in assay [3] (at 50.0 µM), 55.2%; in assay [4] (setting [7]), 1%; in assay [4] (setting [8]) it was 24%; in assay [4] (at 50.0 µM) it was -16.1%. The growth inhibition in assay [5] (setting [7]) is 3%; in assay [5] (setting [8]) it was 83% (active); in assay [5] (at 50.0 µM) it was 59.2%; in assay [6] (setting [7]) it was 3%; in assay [6] (setting [8]) it was 68%; in assay [6] (at 50.0 µM), 58%.
